Values joined by “and” are separate entries in the source; they are usually repeats but may differ in a detail not shown here. Equal entries are not always repeated. About 2,000 (36%) of roughly 5,500 compounds were called active. Another 18% or so got no clear call; they are omitted. Cut-off read from the data, not from the text of the source: active = normalized growth mostly below about 0.91 (no sharp cut-off); inconclusive = no clear call, values can overlap the other calls; inactive = mostly above about 0.92. Some of the results follow.
Assay: chemical genetic growth profiling, strain panel (AID 1159580);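 note: tested at 20 µM; growth read once vehicle control cultures reached saturation at 30 °C; 1 = growth at the plate median or of vehicle wells; lower values mean less growth of the strain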
Conditions: S. cerevisiae deletion strains, growth OD

Measured: normalized growth

OC[C@H]1O[C@@H](O[C@H]2[C@H](O)[C@@H](O)[C@@H](O)O[C@@H]2CO)[C@H](O)[C@@H](O)[C@@H]1O
inactive: locus YAL013W, strain DEP1, stronger effect = lower value 1.02 | locus YAL021C, strain ccr4, stronger effect = lower value 1.01 | locus YAL026C, strain drs2, stronger effect = lower value 1.01 | locus YAL030W, strain snc1, stronger effect = lower value 1 | locus YBL061C, strain skt5, stronger effect = lower value 1 | locus YBR009C, strain hhf1, stronger effect = lower value 1.06 | locus YBR021W, strain FUR4, stronger effect = lower value 1.04 | locus YBR023C, strain chs3, stronger effect = lower value 1.01 | locus YBR171W, strain sec66, stronger effect = lower value 0.996 | locus YBR229C, strain ROT2, stronger effect = lower value 1 | locus YBR231C, strain swc5, stronger effect = lower value 1 | locus YBR279W, strain paf1, stronger effect = lower value 0.993 | locus YCL011C, strain gbp2, stronger effect = lower value 1.02 | locus YCL016C, strain dcc1, stronger effect = lower value 1.01 | locus YCL029C, strain bik1, stronger effect = lower value 1.01 | locus YCL061C, strain MRC1, stronger effect = lower value 1 | locus YCL069W, strain vba3, stronger effect = lower value 1.01 | locus YCR088W, strain abp1, stronger effect = lower value 0.997 | locus YDL005C, strain med2, stronger effect = lower value 0.986 | locus YDL035C, strain GPR1, stronger effect = lower value 1.04 | locus YDL040C, strain nat1, stronger effect = lower value 0.994 | locus YDL074C, strain BRE1, stronger effect = lower value 1.09 | locus YDL101C, strain DUN1, stronger effect = lower value 1.01 | locus YDL134C, strain PPH21, stronger effect = lower value 1.01 | locus YDL185W, strain tfp1, stronger effect = lower value 1.02 | locus YDL192W, strain arf1, stronger effect = lower value 1.03 | locus YDR001C, strain nth1, stronger effect = lower value 0.999 | locus YDR069C, strain doa4, stronger effect = lower value 0.981 | locus YDR101C, strain arx1, stronger effect = lower value 1.02 | locus YDR137W, strain rgp1, stronger effect = lower value 1.01 | locus YDR159W, strain sac3, stronger effect = lower value 0.972 | locus YDR162C, strain NBP2, stronger effect = lower value 1.02 | locus YDR195W, strain ref2 0.958 | locus YDR297W, strain sur2, stronger effect = lower value 1 | locus YDR318W, strain mcm21, stronger effect = lower value 0.994 | locus YDR334W, strain swr1, stronger effect = lower value 0.996 | locus YDR335W, strain msn5, stronger effect = lower value 1.01 | locus YDR388W, stronger effect = lower value 1.02 | locus YDR392W, strain spt3, stronger effect = lower value 0.957 | locus YDR502C, strain sam2, stronger effect = lower value 0.992 | locus YEL003W, strain gim4, stronger effect = lower value 1.02 | locus YEL037C, strain rad23, stronger effect = lower value 1.01 | locus YEL061C, strain CIN8 (second series), stronger effect = lower value 0.999 | locus YEL061C, strain CIN8, stronger effect = lower value 1.01 | locus YER015W, strain faa2, stronger effect = lower value 0.995 | locus YER016W, strain bim1, stronger effect = lower value 1 | locus YER110C, stronger effect = lower value 1.02 | locus YER111C, strain swi4, stronger effect = lower value 1 | locus YER155C, strain BEM2 (second series), stronger effect = lower value 0.987 | locus YER155C, strain BEM2, stronger effect = lower value 1.02 | locus YER167W, strain BCK2, stronger effect = lower value 1.01 | locus YFR010W, strain ubp6, stronger effect = lower value 0.99 | locus YGL078C, strain dbp3, stronger effect = lower value 1.03 | locus YGL086W, strain mad1, stronger effect = lower value 1.04 | locus YGL167C, strain pmr1, stronger effect = lower value 0.999 | locus YGL173C, strain kem1, stronger effect = lower value 1 | locus YGL227W, strain vid30, stronger effect = lower value 1 | locus YGL240W, strain doc1, stronger effect = lower value 1.03 | locus YGL248W, strain PDE1, stronger effect = lower value 1.01 | locus YGL253W, strain hxk2, stronger effect = lower value 1.03 | locus YGR078C, strain PAC10, stronger effect = lower value 1.03 | locus YGR135W, strain pre9, stronger effect = lower value 1.02 | locus YGR252W, strain gcn5, stronger effect = lower value 1 | locus YHR013C, strain ard1, stronger effect = lower value 0.997 | locus YHR027C, strain rpn1, stronger effect = lower value 1.02 | locus YHR030C, strain SLT2, stronger effect = lower value 1.01 and 0.972 | locus YHR079C, strain IRE1 (second series), stronger effect = lower value 1.01 | locus YHR079C, strain IRE1, stronger effect = lower value 0.96 | locus YHR094C, strain hxt1, stronger effect = lower value 1.05 | locus YHR129C, strain ARP1, stronger effect = lower value 1.02 | locus YHR142W, strain chs7, stronger effect = lower value 1.02 | locus YHR200W, strain rpn10, stronger effect = lower value 1.02 | locus YIL066C, strain RNR3, stronger effect = lower value 1.02 | locus YIL073C, strain SPO22, stronger effect = lower value 1.12 | locus YIL125W, strain kgd1, stronger effect = lower value 1.01 | locus YIR030C, strain dcg1, stronger effect = lower value 1.01 | locus YJL092W, strain hpr5, stronger effect = lower value 1.02 | locus YJL095W, strain BCK1 (second series), stronger effect = lower value 0.995 | locus YJL095W, strain BCK1, stronger effect = lower value 1.02 and 1.06 | locus YJL115W, strain asf1, stronger effect = lower value 0.99 | locus YJL129C, strain trk1, stronger effect = lower value 0.987 | locus YJL134W, strain LCB3, stronger effect = lower value 1 | locus YJL154C, strain vps35, stronger effect = lower value 0.991 | locus YJL164C, strain tpk1, stronger effect = lower value 1.02 | locus YJL166W, strain qcr8, stronger effect = lower value 1.03 | locus YJL168C, strain set2, stronger effect = lower value 1.03 | locus YJL187C, strain SWE1 (second series), stronger effect = lower value 1.02 | locus YJL187C, strain SWE1, stronger effect = lower value 1 | locus YJR043C, strain POL32, stronger effect = lower value 1.02 | locus YJR066W, strain TOR1, stronger effect = lower value 0.921

— PubChem BioAssay AID1159580 (chemical genetic matrix, 2015)
